Screens from PubChem.
Only some compounds are listed: those with a hit (about 4.2% of all), similar ones and a draw of the others.
NALP1 yeast inh – blocks the NALP1 inflammasome reconstituted in yeast; S. cerevisiae NALP1/ASC/caspase-1 growth, X-gal OD620, 72 h; inhibition, % at 10 µM; hit rate 0.61% among 280,000; AID 2071; in the data active = inhibition mostly above about 24%, no sharp cut-off; inactive = mostly below about 32%
NALP3 yeast inh – inhibitors of NALP3 inflammasome in yeast; Yeast reconstituted NLRP3/ASC/caspase-1, beta-gal luminescence, 24 h; inhibition, % at 10 µM; hit rate 0.39% among 330,000; AID 2825;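 active = inhibition of 50% or more; inactive = inhibition below 50%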
tim23-1 inh – inhibits growth of tim23-1 mutant yeast. S. cerevisiae tim23-1 growth, BacTiter-Glo luminescence, 24 h. inhibition, % at 20 µM. hit rate 1.3% among 330,000;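 active = growth inhibition of the mutant yeast at or above 50%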;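 also: temperature-sensitive mutant grown at 25 °C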
tim10-1 inh – inhibits growth of tim10-1 mutant yeast; hit rate 2.2% among 330,000; S. cerevisiae tim10-1 ts strain growth, BacTiter-Glo, 24 h; AID 463190; inhibition, % at 20 µM;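 active = inhibition of at least 40%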;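 also: mutant grown at 25 °C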
V-ATPase pHluor – regulators of yeast V-ATPase proton transport | S. cerevisiae, pHLuorin cytosolic pH fluorescence | response, % at 10 µM | hit rate 0.37% among 350,000 | AID 504577; in the data active = response mostly above about 7.3%, no sharp cut-off; inactive = mostly below about 5.4%; also: actives read high
TIM10 inh – growth inhibitors of TIM10 yeast strain; hit rate 1.4% among 330,000; S. cerevisiae TIM10 strain growth, BacTiter-Glo luminescence, 24 h; AID 463195; inhibition, % at 10 µM;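 active = inhibition of 40% or more at the single tested concentration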;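 also: wild-type TIM10 isogenic control strain grown at permissive 25 °C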
tim10 confirm – TIM10 yeast growth inhibition, confirmed; inhibition, % at 10 µM; AID 463215; hit rate 63% among 4,600; shares compounds with TIM10 inh; S. cerevisiae tim10 strain growth, BacTiter-Glo luminescence, 24 h;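 active = inhibition of yeast growth at or above a set limit in either of two replicates at 10 µM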; also: this counterscreen used the strain with wild-type TIM10
tim23-1 conf – confirmation of tim23-1 mutant yeast growth inhibitors | shares compounds with tim23-1 inh | S. cerevisiae tim23-1 growth, BacTiter-Glo luminescence, 24 h | inhibition, % at 20 µM | hit rate 83% among 4,400;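 active = inhibition above about 39% in either of two replicate wells at 20 µM, limit read from the data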;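 also: temperature-sensitive tim23-1 mutant grown at 25 °C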
VATPase regulator – regulators of yeast V-ATPase proton transport. shares compounds with V-ATPase pHluor. S. cerevisiae pHLuorin cytosolic pH. response, % at 10 µM. hit rate 2% among 980. AID 602197; in the data active = response above about 24%
Numbers stand for hits.

`O=C(CCC(=O)c1ccc(F)cc1)NCc1ccccc1C(F)(F)F` gave NALP1 yeast inh inactive, NALP3 yeast inh inactive, tim23-1 inh inactive, tim10-1 inh inactive, V-ATPase pHluor inactive, TIM10 inh inactive and VATPase regulator inactive.
CC[n+]1c(/C=C/Nc2ccccc2)sc2ccccc21 was read as NALP1 yeast inh inactive, NALP3 yeast inh inactive, tim23-1 inh inactive, tim10-1 inh inactive, V-ATPase pHluor inactive and TIM10 inh inactive.
Screening N/C(=N\OC(=O)c1ccc(Cl)cc1Cl)c1ccc(Cl)cc1 returned NALP1 yeast inh inactive, NALP3 yeast inh inactive, tim23-1 inh 82, tim10-1 inh inactive, V-ATPase pHluor inactive, TIM10 inh 79, tim10 confirm 85 and tim23-1 conf 67.
Screening Cc1ccc(S(=O)(=O)Nc2cccc3cccnc23)c([N+](=O)[O-])c1 returned NALP1 yeast inh inactive, NALP3 yeast inh inactive, tim23-1 inh 52, tim10-1 inh inactive, V-ATPase pHluor inactive, TIM10 inh 46, tim10 confirm 35 and tim23-1 conf 53.
COc1ccccc1C/C(N)=N/OC(=O)c1ccc2c(c1)OCO2 was read as NALP1 yeast inh inactive, NALP3 yeast inh inactive, tim23-1 inh 72, tim10-1 inh inactive, V-ATPase pHluor 8.5, TIM10 inh 71, tim10 confirm 80, tim23-1 conf 77 and VATPase regulator inactive.
COc1ccccc1C(=O)NC(=O)CSc1nnc(N)s1 was read as NALP3 yeast inh inactive, tim23-1 inh inactive, tim10-1 inh inactive, V-ATPase pHluor inactive and TIM10 inh inactive.
For CC(=O)CSc1nnc(-c2ccc(S(=O)(=O)N3CCCC3)cc2)n1C the results were NALP1 yeast inh inactive, NALP3 yeast inh inactive, tim23-1 inh inactive, tim10-1 inh inactive, V-ATPase pHluor inactive and TIM10 inh inactive.
For Nc1ccc(-c2nc(-c3ccccc3)nc3ccccc23)cc1 the results were NALP1 yeast inh inactive, NALP3 yeast inh inactive, tim23-1 inh 67, tim10-1 inh inactive, V-ATPase pHluor inactive, TIM10 inh 56, tim10 confirm 54 and tim23-1 conf 57.
For CN1C(=S)N(c2cccnc2)C(=O)/C1=C\c1ccc(C(C)(C)C)cc1 the results were NALP1 yeast inh inactive, NALP3 yeast inh inactive, tim23-1 inh 55, tim10-1 inh inactive, V-ATPase pHluor inactive, TIM10 inh 55, tim10 confirm 56 and tim23-1 conf 46.
N/C(=N\OC(=O)c1cc(Cl)ccc1Cl)c1ccccn1 was read as NALP1 yeast inh inactive, NALP3 yeast inh inactive, tim23-1 inh 66, tim10-1 inh inactive, V-ATPase pHluor inactive, TIM10 inh 58, tim10 confirm 44 and tim23-1 conf 57.
Screening O=C(Nc1ccccn1)C1CCN(c2ncnc3c2nc2n3CCCCC2)CC1 returned NALP1 yeast inh inactive, NALP3 yeast inh inactive, tim23-1 inh inactive, tim10-1 inh inactive, V-ATPase pHluor inactive and TIM10 inh inactive.
`COc1ccccc1C(=O)Nc1cc(C)ccc1NC(=O)c1ccco1` gave NALP1 yeast inh inactive, NALP3 yeast inh inactive, tim23-1 inh inactive, tim10-1 inh inactive, V-ATPase pHluor inactive and TIM10 inh inactive.
For Cc1ccc(S(=O)(=O)N2CCC(C(=O)N3CCc4ccccc43)CC2)cc1C the results were NALP3 yeast inh inactive, tim23-1 inh inactive, tim10-1 inh inactive, V-ATPase pHluor inactive and TIM10 inh inactive.
O=Cc1cn(-c2ccccc2)nc1-c1ccncc1 was read as NALP1 yeast inh inactive, NALP3 yeast inh inactive, tim23-1 inh 56, tim10-1 inh inactive, V-ATPase pHluor inactive, TIM10 inh 47, tim10 confirm 38 and tim23-1 conf 47.
For CCOC(=O)N1CCN(C(=O)c2ccc3oc(CCCc4ccccc4)nc3c2)CC1 the results were NALP1 yeast inh inactive, NALP3 yeast inh inactive, tim23-1 inh inactive, tim10-1 inh inactive, V-ATPase pHluor inactive and TIM10 inh inactive.
`O=C(/C=C/c1ccccc1)Nc1ccc2c(c1)OCCO2` gave NALP1 yeast inh inactive, NALP3 yeast inh inactive, tim23-1 inh 54, tim10-1 inh inactive, V-ATPase pHluor inactive, TIM10 inh 46, tim10 confirm inactive and tim23-1 conf 70.
CCC(=O)Nc1ccccc1Sc1ncnc2scc(-c3ccccc3)c12 was read as NALP1 yeast inh inactive, NALP3 yeast inh inactive, tim23-1 inh 57, tim10-1 inh inactive, V-ATPase pHluor inactive, TIM10 inh 43, tim10 confirm 32 and tim23-1 conf 50.
CCC(=O)/C=C1/Sc2ccc(OC)cc2N1CCO was read as NALP1 yeast inh inactive, NALP3 yeast inh inactive, tim23-1 inh inactive, tim10-1 inh inactive, V-ATPase pHluor inactive and TIM10 inh inactive.
`Nc1nnc(SCCCC(=O)c2ccc(F)cc2)s1` gave NALP1 yeast inh inactive, NALP3 yeast inh inactive, tim23-1 inh inactive, tim10-1 inh inactive, V-ATPase pHluor inactive, TIM10 inh inactive and VATPase regulator inactive.
`CN(Cc1ccccc1)C(=O)CN1CCN(S(=O)(=O)c2ccc(Cl)c(Cl)c2)CC1` gave NALP3 yeast inh inactive, tim23-1 inh 52, tim10-1 inh inactive, V-ATPase pHluor inactive, TIM10 inh inactive and tim23-1 conf inactive.
For O=C(CNC(=S)NC(=O)c1cccs1)c1ccccc1 the results were NALP1 yeast inh inactive, NALP3 yeast inh inactive, tim23-1 inh 63, tim10-1 inh inactive, V-ATPase pHluor inactive, TIM10 inh 44, tim10 confirm inactive and tim23-1 conf 67.
Cc1ccc(SCCNC(=O)CN(c2ccc3c(c2)OCO3)S(C)(=O)=O)cc1 was read as NALP1 yeast inh inactive, NALP3 yeast inh inactive, tim23-1 inh inactive, tim10-1 inh inactive, V-ATPase pHluor inactive and TIM10 inh inactive.
Cc1ccc(/C=C2\Oc3cc(OC(=O)N4CCOCC4)ccc3C2=O)cc1 was read as NALP1 yeast inh inactive, NALP3 yeast inh inactive, tim23-1 inh inactive, tim10-1 inh inactive, V-ATPase pHluor inactive and TIM10 inh inactive.
N=c1oc2ccc([N+](=O)[O-])cc2cc1C(=O)NCc1ccccc1 was read as NALP1 yeast inh inactive, NALP3 yeast inh inactive, tim23-1 inh 59, tim10-1 inh inactive, V-ATPase pHluor inactive, TIM10 inh inactive and tim23-1 conf 56.
Screening CC(=O)N1CCN(S(=O)(=O)c2cccc(C(=O)NCc3ccc(F)cc3)c2)CC1 returned NALP3 yeast inh inactive, tim23-1 inh inactive, tim10-1 inh inactive, V-ATPase pHluor inactive and TIM10 inh inactive.
`CCOC(=O)c1c(C)[nH]c(C)c1C(=O)COC(=O)Cc1ccc(OC)c(OC)c1` gave NALP3 yeast inh inactive, tim23-1 inh inactive, tim10-1 inh inactive, V-ATPase pHluor inactive and TIM10 inh inactive.
`Cc1ccc(/C(N)=N/OC(=O)c2ccc(C)cc2Cl)cc1` gave NALP1 yeast inh inactive, NALP3 yeast inh inactive, tim23-1 inh 80, tim10-1 inh inactive, V-ATPase pHluor inactive, TIM10 inh 82, tim10 confirm 89 and tim23-1 conf inactive.
